Screens (PubChem)
PP5 inh: PP5 (human) phosphatase inhibition. P53041. purified PP5c, OMFP substrate fluorescence. inhibition, % at 6.7 µM. 0.18% of 320,000 active;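 active = inhibition above the campaign's mean inhibition across all tested compounds plus 3 SD, cut at about 9.5% in these data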;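 note: 0% = DMSO only and 100% = 100 µM cantharidin control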
CSC inhib: blocks cancer stem cells | cancer stem cell-like cells viability, luminescence | inhibition, % at 7.5 µM | 1.1% of 300,000 active | AID 2717; in the data active = inhibition above about 75%; inconclusive = no clear call, values can overlap the other calls; tested in HMLE shEcad cells
ALR inh: blocks human ALR sulfhydryl oxidase activity | purified ALR, DTT oxidation, H2O2 HRP-luminol luminescence | inhibition, % (no concentration beside the values) | P55789 | 3.8% of 290,000 active;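 active = mean replicate inhibition above about 79%, with every replicate also reaching it, limit read from the data; inconclusive = only one of the two criteria met; inactive = mean below limit and not every replicate reaching it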
Target sequence (P55789 whole entry, looked up): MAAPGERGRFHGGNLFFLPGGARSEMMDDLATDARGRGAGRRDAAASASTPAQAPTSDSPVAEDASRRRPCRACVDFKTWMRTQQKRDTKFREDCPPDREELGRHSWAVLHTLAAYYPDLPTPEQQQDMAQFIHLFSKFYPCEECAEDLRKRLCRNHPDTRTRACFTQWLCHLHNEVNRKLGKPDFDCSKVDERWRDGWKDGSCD
Calb FLC: affects C. albicans growth with fluconazole | C. albicans CaCi-2 (fluconazole-resistant clinical isolate) + fluconazole, Alamar Blue growth, 48 h | growth inhibition, % (no concentration beside the values) | 0.57% of 300,000 active | AID 1979;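 active = growth inhibition above about 58% in most replicates, limit read from the data, passing the limit was not always enough; inconclusive = exactly half the replicates above a set limit; inactive = most replicates below a set limit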;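 note: all wells also contain fluconazole at 8 µg/ml as a sub-toxic cotreatment; 0% = median of DMSO wells and 100% = median of geldanamycin control wells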
PP1 inh: PP1-alpha (human) inhibition in PP5 counter-screen; 0.9% of 320,000 active; purified PP1alpha, OMFP fluorescence; P62136; inhibition, % at 6.7 µM;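 active = inhibition above the mean inhibition of all tested compounds plus 3 SD, computed separately for each screening campaign, cut at about 15% in these data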
Target sequence (P62136 whole entry, looked up): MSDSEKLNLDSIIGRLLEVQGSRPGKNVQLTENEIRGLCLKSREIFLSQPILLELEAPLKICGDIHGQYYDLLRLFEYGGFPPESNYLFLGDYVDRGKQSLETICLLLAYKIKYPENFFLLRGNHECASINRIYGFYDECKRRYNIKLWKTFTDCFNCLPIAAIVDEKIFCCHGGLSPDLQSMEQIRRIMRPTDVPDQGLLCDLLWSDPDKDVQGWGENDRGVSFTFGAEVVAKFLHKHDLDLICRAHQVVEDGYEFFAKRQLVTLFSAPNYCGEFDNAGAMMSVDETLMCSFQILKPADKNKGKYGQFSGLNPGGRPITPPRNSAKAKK
The depositor's hits bear a star. Compounds with a hit are over-represented: about 5.4% of the library has one in this group of screens.

`Cc1c(C(=O)Nc2nonc2-c2ccc(F)cc2)oc2ccc(F)cc12` gave PP5 inh 3, CSC inhib inconclusive, ALR inh 3 and PP1 inh 4.
`O=C(O)CSc1nnc(-c2ccc(Cl)cc2)n1-c1ccccc1` gave PP5 inh 0, CSC inhib -10, ALR inh 86*, Calb FLC 32 and PP1 inh 4.
`CCCC(c1nnnn1C(C)(C)C)N1CCN(Cc2ccccc2OC)CC1` (centres undefined) gave PP5 inh 1, ALR inh -5, Calb FLC -7 and PP1 inh 2.
O=C(c1c[nH]c(=O)n(-c2ccccc2)c1=O)N1CCc2ccccc21 was read as PP5 inh 5, CSC inhib -6, ALR inh 1, Calb FLC 29 and PP1 inh 0.
O=C(/C(=C/O)N=Nc1ccccc1)c1ccncc1 was read as PP5 inh 2, CSC inhib 15, ALR inh -25, Calb FLC 11 and PP1 inh -4.
`Cc1ccc(/C=N/NC(=O)c2ccncc2)cc1` gave PP5 inh 2, CSC inhib -7, ALR inh 1, Calb FLC 4 and PP1 inh -2.
Screening O=C(CN1CCN(S(=O)(=O)c2ccc(Cl)c(Cl)c2)CC1)N1CCCCC1 returned PP5 inh 1 and PP1 inh -2.
For Cc1c(C2(O)CCCCC2)[nH]c2ccc(C(F)(F)F)cc12 the results were CSC inhib 81* and ALR inh -1.
For COCCn1c(SCC(=O)c2ccc(Cl)cc2)nnc1C(C)C the results were PP5 inh -1, CSC inhib 25, ALR inh 91*, Calb FLC 7 and PP1 inh 3.
`CCn1c(SCC(=O)NC)nnc1C(C)C` gave PP5 inh -1, CSC inhib -7, ALR inh -2 and PP1 inh -2.
Screening Cc1cc(C)c2nc(NNC(=O)c3ccc(S(=O)(=O)N4CC(C)CC(C)C4)cc3)sc2c1 (centres undefined) returned PP5 inh 5, CSC inhib 118*, ALR inh -2, Calb FLC 2 and PP1 inh 16*.
`CC(=O)NC(C)C(c1cccs1)N1CCN(c2ccccc2)CC1` (centres undefined) gave PP5 inh 4, CSC inhib -6, ALR inh 99*, Calb FLC -11 and PP1 inh -2.
Screening Cc1ccc(-c2nc3cnccn3c2Nc2ccc3c(c2)OCCO3)o1 returned PP5 inh 0, CSC inhib 2, ALR inh 99*, Calb FLC 20 and PP1 inh 5.
Screening CC(C)OC(=O)C(=O)NNc1ccccc1 returned PP5 inh 3, CSC inhib 99*, ALR inh 100*, Calb FLC 129* and PP1 inh -5.
For COCCn1c(SCC(=O)c2ccc3c(c2)OCCO3)nnc1C(C)C the results were PP5 inh 1, ALR inh 23, Calb FLC -5 and PP1 inh -7.
`COc1ccc(N2CCN(C(=O)c3cccc(NC4=NC5CS(=O)(=O)CC5S4)c3)CC2)cc1` (centres undefined) gave PP5 inh 0, CSC inhib -25, ALR inh 93*, Calb FLC -5 and PP1 inh 1.
O=C(NNC1=C(C(=O)C(F)(F)F)CCC1)c1ccc(Cl)cc1 was read as PP5 inh 1, CSC inhib 82*, ALR inh 9, Calb FLC 109* and PP1 inh -4.
For CC1(C)Cc2ccccc2-c2nnc(SCc3ccccc3)n21 the results were PP5 inh 1, CSC inhib 13, Calb FLC 29 and PP1 inh 2.
For Oc1ccc(N2CCN(C(c3cccnc3)c3nnnn3Cc3ccccc3)CC2)cc1 (centres undefined) the results were PP5 inh 3, CSC inhib 0, ALR inh 99*, Calb FLC -24 and PP1 inh 0.
For O=C(CSCCc1ccccn1)Nc1cccnc1Cl the results were PP5 inh -1, CSC inhib -5, ALR inh 8, Calb FLC 5 and PP1 inh -9.
`Cc1ccc(NC(=O)Cn2c(O)c(N=NC(N)=O)c3ccccc32)cc1` gave PP5 inh -2, ALR inh -2, Calb FLC -6 and PP1 inh -2.
Screening NC(=S)n1[nH]c(-c2ccc([N+](=O)[O-])cc2)c(N=Nc2ccc(O)cc2)c1=O returned PP5 inh 1, CSC inhib 15, ALR inh 0, Calb FLC 12 and PP1 inh 17*.
Screening COc1ccc(CN2CCc3cc(OC)c(OC)cc3C2)cc1O returned PP5 inh 4, CSC inhib -2, ALR inh 11, Calb FLC 1 and PP1 inh -1.
Screening O=C(CSc1nnc(CNC(=O)c2c(F)cccc2F)o1)c1ccccc1 returned PP5 inh 6, CSC inhib 10, ALR inh 62, Calb FLC -4 and PP1 inh -5.
For COc1cccc(S(=O)(=O)NCc2ccc(C(=O)Nc3ccc(Cl)cc3)cc2)c1 the results were PP5 inh -1, CSC inhib inconclusive, ALR inh -7, Calb FLC -9 and PP1 inh 2.
For Cc1nc2ccc(-c3nc4cc(N)ccc4o3)cc2[nH]1 the results were PP5 inh 1, CSC inhib -5, ALR inh 98*, Calb FLC 6 and PP1 inh -3.
`CCn1c(SCC(=O)c2ccc(O)c(O)c2)nnc1-c1ccccc1OC` gave PP5 inh 2, CSC inhib -5, ALR inh 99*, Calb FLC 96* and PP1 inh -5.
CCCCCCCCCC(=O)NNC(=O)c1c(O)c2ccccc2n(CCC)c1=O was read as PP5 inh -3, CSC inhib -8, ALR inh -8, Calb FLC 6 and PP1 inh -2.
`CC(=O)c1ccc(S(=O)(=O)N(C)CCCC(=O)N2CCN(c3ncccn3)CC2)cc1` gave PP5 inh 1 and PP1 inh -4.
Screening Cc1c(OCC(=O)NCC(O)c2ccccc2)ccc2c(-c3ccccc3)cc(=O)oc12 (centres undefined) returned PP5 inh 1, CSC inhib -7, ALR inh -26, Calb FLC 81* and PP1 inh -4.
`Cc1ccc(S(=O)(=O)C(C#N)c2nc3ccccc3nc2N2CCN(C)CC2)cc1C` (centres undefined) gave PP5 inh 4, CSC inhib -3, ALR inh 22, Calb FLC 83* and PP1 inh -2.
For CC(C)n1cc(/C=C/c2cc[n+](C)cc2)c2ccccc21 the results were Calb FLC 87*.
Screening Cc1oc(-c2ccc(Cl)cc2)nc1CN1CCCC(C(=O)NCc2cccnc2)C1 (centres undefined) returned PP5 inh 0, CSC inhib -16, ALR inh -2, Calb FLC -12 and PP1 inh 2.
